Laboratory results as given in paper PMC4552634, “A New Set of Chemical Starting Points with Plasmodium falciparum Transmission-Blocking Potential for Antimalarial Drug Discovery” (PLoS ONE, 2015).
Out of some 13,000 compounds screened, about 3,200 (25%) showed an effect of 50% or more. The list shows a part of the results.

Tested on: P. falciparum stage V gametocytes
Parameters: BacTiter-Glo ATP luminescence viability of purified stage V gametocytes in 384-well plates, per cent inhibition versus DMSO
Conditions: 48 h, 5 µM; inhibitor

Structure (SMILES) | % Inhibition
O=C(NCCCCN1CCC(c2ccc(-c3ccco3)cc2)CC1)c1ccc(NC(=O)c2ccc(Cl)cc2)cc1 [TCMDC-138321] | 113.6%
CN1CCN(CCCN(Cc2csc(-c3ccc(CNCc4ccccc4)cc3)n2)S(=O)(=O)c2cccc3cccnc23)CC1 [TCMDC-141598] | 96.08%
[O-][S+]1c2ccccc2Sc2ccccc21 [TCMDC-124300] | -7.237%
COC1CCC(C(=O)Nc2ccc(-c3cccc(-c4nc5ccc(C(F)(F)F)cc5[nH]4)c3)cc2)CC1 (stereo not drawn) [TCMDC-136858] | -5.175%
O=C(C=Cc1ccc(Cl)c(Cl)c1)NCCCCCN1CCC(CCCNC(=O)c2ccc3c(c2)OCO3)CC1 [TCMDC-139574] | 21.18%
CN1CCN(C(C(=O)NCc2cc(Cl)cc(Cl)c2)c2ccc(Nc3cccc(C(F)(F)F)c3)cc2)CC1 (stereo not shown) [TCMDC-134698] | -89.62%
O=C(NCc1ccc(F)cc1)Nc1ccc(-c2cccc(-c3nc4ccc(F)cc4[nH]3)c2)cc1 [TCMDC-133304] | -35.38%
Fc1ccc2nc(-c3ccc(-c4ccc(CNCCN5CCNCC5)cc4)cc3)[nH]c2c1 [TCMDC-132866] | 95.81%
CCCCOC(=O)c1ccc(Nc2cc(C)nc3ccc(OC)cc23)cc1 [TCMDC-124192] | 8.663%
Cc1ccc(/C=C/C(=O)N2CCC(CCN3CCC(c4c[nH]c5ccccc45)CC3)CC2)cc1C [TCMDC-139762] | 46.51%
CCCCCCN1CCN(Cc2cccc(NC(=O)c3ccc(Cl)c(Cl)c3)c2)CC1 [TCMDC-134617] | -46.23%
COc1ccc(CN2CCC(CNCCc3c(Cl)cccc3Cl)CC2)cc1 [TCMDC-141345] | 89.6%
Cn1nc(-c2ccc(NC(=O)Nc3cc(C(F)(F)F)ccc3F)cc2)c2cnc(NCCc3cnc[nH]3)nc21 [TCMDC-141621] | 12.4%
O=C(/C=C/c1ccc(Cl)c(Cl)c1)NCCCCCN1CCC(c2c[nH]c3c(-c4ccccc4)cccc23)CC1 [TCMDC-139399] | 108%
Cc1[nH]cnc1Cc1ccc2c(c1O)c1ccccc1n2C [TCMDC-131955] | -82.46%
Cc1ccoc1C(=O)Nc1ccc(-c2cccc(-c3nc4c(C)cccc4[nH]3)c2)cc1 [TCMDC-136837] | -21.37%
COc1ccc(-c2ccc(NC(=O)c3ccc(C#N)cc3)cc2)cc1CN1CCN(C)CC1 [TCMDC-133336] | -18.08%

Structure (SMILES) | % Inhibition
CO/C(=C\C=C\c1cc2cc(Cl)c(Cl)cc2[nH]1)C(=O)NCCCN1CC(C)N(C)CC1C (stereo not shown) [TCMDC-139044] | -57.76%
COc1cc(NC(=O)c2nn(CCCN3CCC(N4CCCC4)CC3)cc2-c2ccc(Cl)c(Cl)c2)cc(OC)c1OC [TCMDC-141725] | 29.9%
O=C(NCC1CN(Cc2ccc(N3CCCC3)o2)CCCO1)c1ccc2c(c1)OCO2 (stereo not shown) [TCMDC-134852] | -25.48%
O=C(C=Cc1ccc(F)cc1)NC1CCC(CCN2CCc3ccc(-c4cnccn4)cc3CC2)CC1 (stereo not shown) [TCMDC-140328] | 0.8671%
Cc1nc(C)n(CC(=O)Nc2cccc(-c3cccc(-c4nc5ccc(C(F)(F)F)cc5[nH]4)c3)c2)n1 [TCMDC-137134] | -7.323%
COCc1ccc(CN2CCC(C(=O)Nc3ccc(-c4nc5ccccc5[nH]4)cc3)CC2)o1 [TCMDC-124678] | -40.1%
CCCNCc1ccc(-c2ccc(CN(Cc3ccc4c(c3)OCO4)C(=O)Cc3cccnc3)cc2)nc1 [TCMDC-141529] | 106.5%
COc1cc2nc(-c3ccccc3)nc(N3CCN(CC(=O)N4CCCC4)CC3)c2cc1OC [TCMDC-125097] | -15.61%
N#Cc1ccc(-c2ccc(C(=O)Nc3ccc4c(c3)CCN(C3CCC3)CC4)nc2)cn1 [TCMDC-136030] | 49.39%
CN1CCN(Cc2ccc(-c3ccc4c(Nc5cc(O)c(Cl)cc5F)ccnc4c3)o2)CC1 [TCMDC-138446] | 74.65%
O=[N+]([O-])c1ccc(NC(=NC2CCCc3ccccc32)Nc2ccccc2Br)c(O)c1 (stereo not shown) [TCMDC-139983] | -2.666%
Fc1ccccc1COc1ccc(Nc2ncnc3ccc(-c4nnc(C(F)(F)F)o4)cc23)cc1Cl [TCMDC-138161] | 24.13%
CCCCCN=C(N)c1ccc(OCCCCCOc2ccc(C(N)=NCCCCC)cc2)cc1 [TCMDC-137620] | 63.24%
Cc1cc(NC2CCCC2)nc(Nc2ccccc2F)n1 [TCMDC-133463] | -1.86%
COc1cccc(CCc2nc3c(N4CCC(Cc5ccccc5)CC4)cccc3n2CC2CNCCO2)c1 (stereo not drawn) [TCMDC-133535] | 83.91%
COc1ccc(C(=O)COc2cccc(/C=C/C(=O)O)c2)cc1OC [TCMDC-137318] | -6.983%
CCc1cn(CCOC)c2ccc(C(=O)N[C@@H](Cc3ccccc3)[C@H](O)CNC(C)(C)CCCC(C)C)cc12 [TCMDC-135259] | 69.62%
